Measured values from PubChem BioAssay AID624331 (National Center for Advancing Translational Sciences (NCATS), 2012).
Results filed as inconclusive are left out. Calls of active or inactive are those of the source. Calls come from the whole dose curve; as a rule, active = well fitted activation curve with a large enough effect; inconclusive = small, poorly fitted or top-dose-only effect; inactive = no such curve, though single readings can be large or run the other way.

Test: qHTS assay for re-activators of p53 using a Luc reporter: Hit Validation with no p53 Expressed; for activity change, positive = activation: 0% is about no effect
Conditions: p53-null cells, luciferase reporter counter-screen; series mostly up to 46.1 µM; activity change, positive = activation: at the top concentration
Outline: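 Counter-screen of primary hits in a cell line not transfected with p53, in Opti-MEM with 10% FBS; compounds at several concentrations (10 mM stock, 1:5; top 46.1 µM in well), 24 h at 37 deg C, 5% CO2. Luminescence read after 10 min with Amplite reagent.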
Potency is the fitted concentration of half-maximal effect.

Structure (SMILES) | activity change, positive = activation | Potency
O=C(N/N=C\c1cccc(Cl)c1)c1n[nH]c2c1CCCC2 | -19.5% (inactive) | 
S=C(Nc1ccccc1)Nc1nc2ccccc2n1CCOc1ccc(Br)cc1 | -17.4% (inactive) | 
O=[N+]([O-])c1ccc(Cl)cc1Sc1nc2ccccc2o1 | -30.4% (inactive) | 
O=C(N/N=C(\c1ccccc1)c1cccnc1)c1cccc(F)c1 | 53.8% (inactive) | 
Cc1csc(NC(=O)CSc2nnc(-c3cccs3)n2C)n1 | -34.1% (inactive) | 
CN(Cc1ccccc1)c1ncnc2ccc(Br)cc12 | -15.8% (inactive) | 
Cc1cccc(C)c1NC(=O)CC(NCc1ccco1)C(=O)O (centres undefined) | 29.3% (inactive) | 
Clc1cccc(N/N=C(\Cc2nc3ccccc3[nH]2)c2ccccc2)c1 | -3.28% (inactive) | 
O=C(/C(=N/N=C/c1ccc(O)c(O)c1)c1ccccc1)c1ccccc1 | -13.4% (inactive) | 
CC(C)(C)Nc1ncnc2c1cnn2-c1ccccc1 | 24.1% (inactive) | 
Cc1ccc2nc(-c3ccc(NC(=O)CN4C(=O)c5ccccc5C4=O)cc3)sc2c1 | 44.7% (inactive) | 
Cc1ccc2nc(N3C(=O)C(O)=C(C(=O)c4ccc(C)o4)C3c3ccco3)sc2c1 (centres undefined) | 31.9% (inactive) | 
CN1C(=O)C2(OCC(CO)([N+](=O)[O-])CO2)c2ccccc21 (centres undefined) | -34.5% (inactive) | 
O=C(COC(=O)C12CC3CC(CC(O)(C3)C1)C2)Nc1ccc(Br)cc1F | 59.9% (inactive) | 
COc1ccc(-c2nnc(-c3ccc(Br)o3)o2)cc1OC | -12.7% (inactive) | 
CCCCC(=O)NC(c1ccc(Cl)cc1Cl)c1ccc2cccnc2c1O (centres undefined) | 73.7% (inactive) | 
O=C(Nc1cccnc1Cl)c1cc(-c2ccccc2O)on1 | 49% (inactive) | 
O=C(COC(=O)c1ccc(F)cc1)NC1CC1 | -26.2% (inactive) | 
CC1CC1C(=O)Nc1nc2ccc(S(C)(=O)=O)cc2s1 (centres undefined) | 46.1% (inactive) | 
COc1ccc(NC(=O)/C(Cl)=C(/Cl)S(=O)(=O)Cc2ccc(C)cc2)cn1 | -66.8% (inactive) | 

Structure (SMILES) | activity change, positive = activation | Potency
O=C(Nc1nnc(-c2ccccc2F)s1)C1CCN(S(=O)(=O)c2ccc(Cl)cc2)CC1 | -11.9% (inactive) | 
Cc1cc([N+](=O)[O-])ccc1NC(=O)/C=C/c1cccs1 | -2.37% (inactive) | 
CC(C)CCn1cnc2c(sc3nc4c(cc32)CSC(C)(C)C4)c1=O | 33% (inactive) | 
O=C(Nc1ccc(CN2CCOCC2)cc1)c1cc2ccccn2n1 | 9.72% (inactive) | 
COc1ccccc1C(=O)CSc1nccn1C | 68.7% (inactive) | 
CC12CN(C(=O)c3cccc([N+](=O)[O-])c3)C3(C#N)CC1CCC23C (centres undefined) | -10.6% (inactive) | 
COc1ccc(-c2nsc3c(N4CCCC4)ncnc23)cc1 | -13.9% (inactive) | 
CCN(Cc1ccccc1)C(=O)CN1C(=S)NC(C)(C)CC1C (centres undefined) | -54% (inactive) | 
O=C(CCc1nc(-c2ccccc2)no1)N1CCCC1 | 25.5% (inactive) | 
N#CC1=C(N)N2C(=C(C#N)C13CCCCC3)SC1CCCCC12O (centres undefined) | -19.8% (inactive) | 
Cc1ccc2nc(-c3ccc(NC(=O)CCN4C(=O)c5ccccc5C4=O)cc3)sc2c1 | 90.2% (inactive) | 
CCOC(=O)NC1(Nc2ccc(C)cc2)Oc2ccccc2O1 | 91% (inactive) | 
Cc1cccc(NC(=O)c2ccccn2)c1C | 32.6% (inactive) | 
CCOC(=O)c1csc(Nc2nc3ccc(F)cc3s2)n1 | 16.4% (inactive) | 
Cc1nnc2n(c1=O)N=C(c1ccc(Cl)cc1)CS2 | 32.4% (inactive) | 
S=C(Nc1cccc(Br)c1)c1ccccc1 | -20.7% (inactive) | 
O=C(N/N=C1\CCc2ccccc21)c1ccccc1O | 10.7% (inactive) | 
COc1cc(NC(=O)CN2CCCCC2)c(C)cc1[N+](=O)[O-] | 26.6% (inactive) | 
CC(=O)Oc1ccc(Cl)cc1/C=C/c1ccc2ccccc2n1 |  | 23.1 µM (active)
